{
  "source": "PubChem BioAssay (NCATS)",
  "note": "Inconclusive results are not listed. Entries that show only a call come without a potency. Calls of active or inactive are those of the source. The call rests on the fitted dose curve; in most records, active means well fitted cell-killing curve with a large enough effect; inconclusive means small, poorly fitted or top-dose-only effect, or effect the other way; inactive means no such curve, though single readings can be large or run the other way. Potency means the concentration at half of the fitted maximal effect.",
  "data": [
    {"test": "Quantitative High-Throughput drug screen in 47 multiple myeloma cell lines against the NCATS MIPE library collection: KHM11_PLB cell viability assay (AID 1918962); further: nearly all actives have a fitted effect of over 35% in size", "details": "KHM11 myeloma cell viability, CellTiter-Glo ATP luminescence, 48 h; series mostly up to 45.8 µM", "excerpt": "PI: Beverly A. Mock Ph.D.\nLaboratory of Cancer Biology and Genetics,\nCenter for Cancer Research, National Cancer Institute,\nNational Institute of Health, Bethesda, Maryland\nDrug resistance and disease progression are common in multiple myeloma (MM) patients, underscoring the need for new therapeutic combinations. […] We hypothesized that effective combinations would reduce MYC expression and enhance p16 activity. […] These preclinical data identify potentially useful drug combinations for evaluation in drug-resistant MM and reveal potential mechanisms of combined drug sensitivity.\nDescribed herein is the primary MIPE qHTS used to cherrypick compounds. Validated compounds were then further tested for potential synergistic activiy.\n[1] Peat TJ, Gaikwad SM, Dubois W, Gyabaah-Kessie N, Zhang S, Gorjifard S, Phyo Z, Andres M, Hughitt VK, Simpson RM, Miller MA, Girvin AT, Taylor A, Williams D, D'Antonio N, Zhang Y, Rajagopalan A, Flietner E, Wilson K, Zhang X, Shinn P, Klumpp-Thomas C, McKnight C, Itkin Z, Chen L, Kazandijian D, Zhang J, Michalowski AM, Simmons JK, Keats J, Thomas CJ, Mock BA. Drug combinations identified by high-throughput screening promote cell cycle transition and upregulate Smad pathways in myeloma. Cancer Lett. 2023 Aug 1;568:216284. doi: 10.1016/j.canlet.2023.216284. Epub 2023 Jun 24. PMID: 37356470; PMCID: PMC10408729.\nSEQUENCE No. (e.g., 1, 2, 3, etc.); […] (e.g., Cells, Incubation, Reagent, etc.); VALUE and DESCRIPTION.\n1; Cells; 5 uL; white, solid bottom 1536-well Greiner assay plate.\n2; Compounds; 23 nL; Kalypsis pin tool (Wako USA) equipped with a 1536-well pin head to transfer to the assay plates.\n3; Incubation; 48 hours; 37C incubation.\n4; Reagent;5uL; CellTiter Glo (Promega).\n5; Detector; 425V; Luminescence; Viewlux PerkinElmer.\nNOTES (numbers refer to Sequence numbers above)\n1. The cell-based screening methods employed in this study were like those previously published. Briefly, the corresponding myeloma cell lines were screened in 1,536-well plates with 500 cells, 5-uL per well for inhibition of cell viability (assessed by measuring ATP levels with CellTiterGlo).\n2. NCATS MIPE 4.0 library of approved and investigational drugs were added using the Kalypsis pin tool. Wells treated with DMSO only for 100% viability and media only wells for 0% viability were used as controls.\n3. The assay plates were covered and incubated for 48 hours in a 37C, 5% CO2 incubator with controlled humidity.\n4. After 48 hours, CellTilter-GloTM luminescent substrate mix (Promega) reagent was added to the assay plate and plates we incubated for 5 min at room temperature.\n5. Signal was measured as median relative luminescence units on a ViewLux (PerkinElmer) multiplate reader.\n[1] Heske CM, Davis MI, Baumgart JT, Wilson K, Gormally MV, Chen L, Zhang X, Ceribelli M, Duveau DY, Guha R, Ferrer M, Arnaldez FI, Ji J, Tran HL, Zhang Y, Mendoza A, Helman LJ, Thomas CJ. Matrix Screen Identifies Synergistic Combination of PARP Inhibitors and Nicotinamide Phosphoribosyltransferase (NAMPT) Inhibitors in Ewing Sarcoma. Clin Cancer Res. 2017 Dec 1;23(23):7301-7311. doi: 10.1158/1078-0432.CCR-17-1121. Epub 2017 Sep 12. PMID: 28899971; PMCID: PMC6636827.", "values": [
      {"compound": "CC#C[C@]1(O)CC[C@H]2[C@@H]3CCC4=CC(=O)CCC4=C3[C@@H](c3ccc(N(C)C)cc3)C[C@@]21C", "Potency": "1.87 µM (active)"},
      {"compound": "O=C(Nc1ccc([N+](=O)[O-])cc1Cl)c1cc(Cl)ccc1O", "Potency": "1.32 µM (active)"},
      {"compound": "NC(CO)C(=O)NNCc1ccc(O)c(O)c1O", "note": "(stereo not given)", "Potency": "inactive"},
      {"compound": "CC[C@@]1(O)C(=O)OCc2c1cc1n(c2=O)Cc2cc3c(CN(C)C)c(O)ccc3nc2-1", "Potency": "1.66 µM (active)"},
      {"compound": "CS(=O)(=O)CCNCc1ccc(-c2ccc3ncnc(Nc4ccc(OCc5cccc(F)c5)c(Cl)c4)c3c2)o1", "Potency": "4.69 µM (active)"},
      {"compound": "Cc1ccccc1N1C(=O)c2cc(S(N)(=O)=O)c(Cl)cc2NC1C", "note": "(stereo not given)", "Potency": "inactive"},
      {"compound": "Clc1ccccc1C(c1ccccc1)(c1ccccc1)n1ccnc1", "Potency": "inactive"},
      {"compound": "CN(C)CCC=C1c2ccccc2C=Cc2ccccc21", "Potency": "inactive"},
      {"compound": "CN(C)c1nc(N(C)C)nc(N(C)C)n1", "Potency": "inactive"},
      {"compound": "Cn1c(=O)c2c(ncn2C)n(C)c1=O", "Potency": "inactive"},
      {"compound": "COc1cc2nc(N(C)CCCNC(=O)C3CCCO3)nc(N)c2cc1OC", "note": "(stereo not given)", "Potency": "inactive"},
      {"compound": "CC(C)C(=O)Nc1ccc([N+](=O)[O-])c(C(F)(F)F)c1", "Potency": "6.62 µM (active)"},
      {"compound": "CN(C)CCCN1c2ccccc2CCc2ccc(Cl)cc21", "Potency": "3.32 µM (active)"},
      {"compound": "CC1(C)O[C@H]2CC(=O)OC[C@]23[C@H]2CC[C@@]4(C)[C@H](c5ccoc5)OC(=O)[C@H]5O[C@]54[C@]2(C)C(=O)C[C@@H]13", "Potency": "inactive"},
      {"compound": "O=C(c1ccc(F)cc1)C1CCN(CCn2c(=O)[nH]c3ccccc3c2=O)CC1", "Potency": "inactive"},
      {"compound": "COc1nc(C)nc(Cl)c1NC1=NCCN1", "Potency": "inactive"},
      {"compound": "N[C@@H](Cc1c[nH]c2ccc(O)cc12)C(=O)O", "Potency": "inactive"},
      {"compound": "NC(=O)NO", "Potency": "2.96 µM (active)"},
      {"compound": "CC1COc2c(N3CCN(C)CC3)c(F)cc3c(=O)c(C(=O)O)cn1c23", "note": "(stereo not given)", "Potency": "inactive"},
      {"compound": "O=C1c2c(O)ccc(O)c2C(=O)c2c(NCCNCCO)ccc(NCCNCCO)c21", "Potency": "0.833 µM (active)"},
      {"compound": "CC(=O)OCC(CCn1cnc2cnc(N)nc21)COC(C)=O", "Potency": "inactive"},
      {"compound": "O=c1c(-c2ccc(O)cc2)coc2cc(O)cc(O)c12", "Potency": "inactive"},
      {"compound": "CCc1cccc2c3c([nH]c12)C(CC)(CC(=O)O)OCC3", "note": "(stereo not given)", "Potency": "inactive"},
      {"compound": "Cc1ccc(C(=O)Nc2ccc(S(=O)(=O)O)c3cc(S(=O)(=O)O)cc(S(=O)(=O)O)c23)cc1NC(=O)c1cccc(NC(=O)Nc2cccc(C(=O)Nc3cc(C(=O)Nc4ccc(S(=O)(=O)O)c5cc(S(=O)(=O)O)cc(S(=O)(=O)O)c45)ccc3C)c2)c1", "Potency": "inactive"},
      {"compound": "O=C1N(c2ccccc2)c2ccccc2C1(Cc1ccncc1)Cc1ccncc1", "Potency": "inactive"},
      {"compound": "CCC1(C)CC(=O)NC1=O", "note": "(stereo not given)", "Potency": "inactive"},
      {"compound": "Cc1cc(C(C)(C)C)cc(C)c1CC1=NCCN1", "Potency": "inactive"},
      {"compound": "CN1C2CCC1CC(OC(=O)C(CO)c1ccccc1)C2", "note": "(stereo not given)", "Potency": "inactive"},
      {"compound": "COc1ccccc1OCCNCC(O)COc1cccc2[nH]c3ccccc3c12", "note": "(stereo not given)", "Potency": "inactive"},
      {"compound": "CN(C)C(=O)C(CCN1CCC(O)(c2ccc(Cl)cc2)CC1)(c1ccccc1)c1ccccc1", "Potency": "18.7 µM (active)"},
      {"compound": "CCC1(c2ccccc2)C(=O)NCNC1=O", "Potency": "5.26 µM (active)"},
      {"compound": "CC(C)NCC(O)COc1ccc(CCOCC2CC2)cc1", "note": "(stereo not given)", "Potency": "inactive"},
      {"compound": "Cc1cc(C(C)(C)C)c(O)c(C)c1CC1=NCCN1", "Potency": "inactive"},
      {"compound": "CNCCCC12CCC(c3ccccc31)c1ccccc12", "Potency": "26.4 µM (active)"},
      {"compound": "COc1cc2nc(N3CCN(C(=O)c4ccco4)CC3)nc(N)c2cc1OC", "Potency": "10.5 µM (active)"},
      {"compound": "CC(C(=O)O)c1cccc(C(=O)c2ccccc2)c1", "note": "(stereo not given)", "Potency": "18.7 µM (active)"},
      {"compound": "CS(=O)(=O)Nc1ccc([N+](=O)[O-])cc1Oc1ccccc1", "Potency": "inactive"},
      {"compound": "Cn1c(=O)c2[nH]cnc2n(C)c1=O", "Potency": "inactive"},
      {"compound": "CCOC(=O)C(C)(C)Oc1ccc(Cl)cc1", "Potency": "inactive"},
      {"compound": "Cc1ccc(-c2cc(C(F)(F)F)nn2-c2ccc(S(N)(=O)=O)cc2)cc1", "Potency": "inactive"}
    ]}
  ]
}
